In PubChem BioAssay (NCI) one finds growth data, which are given here for 8 molecules.

Molecules are shown by their SMILES. Compounds without any hit were thinned out: in the full panel of roughly 83,000, 20% have a hit.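 Note: values are percent growth. 100 is the growth of untreated cells, values between 100 and 0 indicate rising inhibition; between -100 and 0 indicates cell death.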 Values without a mark were called inactive. The source made the active and inactive calls. Rule for the calls: active = growth percent below 10; inactive = the rest.

Some test systems named below: SK-MEL-2 melanoma; EKVX NSCLC; SN12C renal; UO-31 renal; TK-10 renal; ACHN renal; CAKI-1 renal; A498 renal; CCRF-CEM leukemia; MOLT-4 leukemia; SR leukemia; RPMI-8226 leukemia; OVCAR-8 ovarian; OVCAR-5 ovarian; OVCAR-4 ovarian; SK-OV-3 ovarian; IGROV1 ovarian; OVCAR-3 ovarian; HS 578T breast; NCI/ADR-RES ovarian.
Holding throughout (assay): NCI-60 one-dose screen, 48 h (100 = growth as untreated, 0 = no growth, -100 = all killed)
Holding throughout (conditions): 10 µM unless noted

`Nc1ccc(-c2csc(-n3[nH]c(=O)ccc3=O)n2)cc1`: the growth in the experiment on SK-MEL-2 melanoma was 109%; with EKVX NSCLC, 88.4%; in the experiment with SN12C renal, 103%; with UO-31 renal, 84.1%; with TK-10 renal, 120%; in the experiment on ACHN renal, 99.5%. For the same molecule, the growth is 94% in the experiment with CAKI-1 renal; 103% in the experiment with A498 renal; 96.4% with CCRF-CEM leukemia; 87.6% with MOLT-4 leukemia; 102% in the experiment with SR leukemia; 97.3% with RPMI-8226 leukemia. The growth with OVCAR-8 ovarian was 101%; with OVCAR-5 ovarian, 108%; in the experiment with OVCAR-4 ovarian, 101%; with SK-OV-3 ovarian it was 112%; with IGROV1 ovarian, 99%; in the experiment with OVCAR-3 ovarian, 113%. For the same molecule, the growth is 100% in the experiment on HS 578T breast and 94.4% with NCI/ADR-RES ovarian.

As for `O=C(c1c[nH]c2ccccc12)c1n[nH]c(=S)n1-c1cccc(Br)c1`, the growth in the experiment with SK-MEL-2 melanoma is 85.9%; in the experiment on EKVX NSCLC it was 70.9%; in the experiment with SN12C renal, 96.3%; in the experiment on UO-31 renal it was 86.6%; with TK-10 renal, 106%; in the experiment on ACHN renal, 100%. The growth in the experiment with CAKI-1 renal was 77.2%; in the experiment with A498 renal, 118%; in the experiment with CCRF-CEM leukemia, 90.6%; with MOLT-4 leukemia, 90.2%; in the experiment on SR leukemia it was 76.8%; in the experiment with RPMI-8226 leukemia, 84.1%. For the same molecule, the growth in the experiment on OVCAR-8 ovarian is 93.5%; in the experiment with OVCAR-5 ovarian, 89.7%; in the experiment with OVCAR-4 ovarian it was 87.1%; in the experiment with SK-OV-3 ovarian it was 91.8%; with IGROV1 ovarian, 60.6%; with OVCAR-3 ovarian, 86.4%. The results for the growth in the experiment on HS 578T breast and in the experiment with NCI/ADR-RES ovarian were 93.8% and 106%, respectively.

As for `O=C(O)c1ccc(-c2ccc(/C=N/Nc3nc(Nc4ccccc4)nc(N4CCCCC4)n3)o2)cc1`, the growth in the experiment with SK-MEL-2 melanoma was 68.5%; in the experiment on EKVX NSCLC, 78.8%; with SN12C renal, 66.8%; in the experiment on UO-31 renal it was 44.4%; with TK-10 renal, 41.8%; with ACHN renal, 73.3%. In addition, the growth in the experiment on CAKI-1 renal is -5.95% (active); in the experiment on A498 renal, 72.8%; in the experiment with CCRF-CEM leukemia, 62.8%; with MOLT-4 leukemia it was 79.9%; with SR leukemia, 65.5%; with RPMI-8226 leukemia, 43.7%. Moreover, the growth with OVCAR-8 ovarian is 48.7%; with OVCAR-5 ovarian, 94.9%; in the experiment with OVCAR-4 ovarian, 77.1%; in the experiment on SK-OV-3 ovarian, 92%; in the experiment with IGROV1 ovarian it was 45.2%; in the experiment with OVCAR-3 ovarian, 64.8%. Moreover, the growth in the experiment on HS 578T breast is 40.7%; with NCI/ADR-RES ovarian it was 57.7%.

As for `CN(C)CCCNC(=O)c1cncnc1Nc1ccc(OCc2cccc(F)c2)c(Cl)c1`, the growth in the experiment with SK-MEL-2 melanoma was -35.7% (active); with EKVX NSCLC it was 62.8%; with SN12C renal, 28.7%; with UO-31 renal it was -4.99% (active); in the experiment with TK-10 renal, -71.7% (active); with ACHN renal, -36.8% (active). The growth in the experiment on CAKI-1 renal is -19.3% (active); in the experiment on A498 renal it was -8.81% (active); with CCRF-CEM leukemia, -34.2% (active); in the experiment with MOLT-4 leukemia, -40.9% (active); in the experiment with SR leukemia it was -48.5% (active); with RPMI-8226 leukemia, -14.6% (active). Moreover, the growth in the experiment on OVCAR-8 ovarian was 1.06% (active); with OVCAR-5 ovarian, 36.1%; with OVCAR-4 ovarian, 25.7%; in the experiment on SK-OV-3 ovarian, -24% (active); in the experiment with IGROV1 ovarian, 1.4% (active); with OVCAR-3 ovarian, 6.33% (active). For the same molecule, the growth in the experiment with HS 578T breast was -30% (active); with NCI/ADR-RES ovarian it was 43.3%.

On to `COc1ccc(C(=O)N2c3ccccc3Sc3ccccc32)c(C(F)(F)F)c1`, for which the growth with SK-MEL-2 melanoma was 47%; in the experiment with EKVX NSCLC, 45.6%; in the experiment on SN12C renal it was 40.1%; in the experiment on UO-31 renal it was 39.8%; in the experiment on TK-10 renal, 57.4%; in the experiment with ACHN renal, 32.5%. Also, the growth in the experiment with CAKI-1 renal is 31.8%; in the experiment with A498 renal it was 8.71% (active); in the experiment with CCRF-CEM leukemia, 22.4%; in the experiment with MOLT-4 leukemia, 15.1%; with SR leukemia, 16.3%; in the experiment on RPMI-8226 leukemia, 14.2%. For the same molecule, the growth with OVCAR-8 ovarian is 14.9%; in the experiment with OVCAR-5 ovarian, 44.6%; with OVCAR-4 ovarian it was 47.1%; in the experiment with SK-OV-3 ovarian, 34.4%; in the experiment with IGROV1 ovarian it was 37.9%; with OVCAR-3 ovarian it was -1.95% (active). Further, the growth with HS 578T breast is 24.3%; in the experiment on NCI/ADR-RES ovarian, 2.91% (active).

For `O=C(Nc1ncc(Cc2cc(C(F)(F)F)ccc2Cl)s1)c1cccs1`, the growth is 45% in the experiment with SK-MEL-2 melanoma; 57.3% in the experiment with EKVX NSCLC; 70.9% in the experiment on SN12C renal; 58.9% in the experiment on UO-31 renal; 71.7% with TK-10 renal; 67.2% with ACHN renal. The growth in the experiment with CAKI-1 renal is 41.7%; with A498 renal it was 62.2%; in the experiment with CCRF-CEM leukemia it was 45.4%; in the experiment on MOLT-4 leukemia it was 29.4%; with SR leukemia it was 16.1%; in the experiment with RPMI-8226 leukemia, 55.7%. Moreover, the growth with OVCAR-8 ovarian was 68.6%; with OVCAR-5 ovarian, 83.9%; with OVCAR-4 ovarian, 63.4%; in the experiment with SK-OV-3 ovarian it was 69.2%; with IGROV1 ovarian it was 52.7%; with OVCAR-3 ovarian it was 50.5%. Also, the growth was 71% with HS 578T breast and 29.7% in the experiment with NCI/ADR-RES ovarian.

In the case of `CCOc1cccc(/C=N/NC(=O)c2cccc(Nc3ccnc(C(F)(F)F)c3)c2)c1O`, the growth with SK-MEL-2 melanoma is 58.7%; in the experiment with EKVX NSCLC, 21.3%; with SN12C renal, 33.2%; with UO-31 renal it was 17.3%; with TK-10 renal, 49.5%; in the experiment on ACHN renal, 24.4%. The growth with CAKI-1 renal was 18.3%; in the experiment with A498 renal it was 61.5%; with CCRF-CEM leukemia, 6.39% (active); in the experiment with MOLT-4 leukemia, 18.2%; in the experiment on SR leukemia it was 41.4%; in the experiment with RPMI-8226 leukemia it was 27.3%. For the same molecule, the growth is 24.4% in the experiment with OVCAR-8 ovarian; 40.9% with OVCAR-5 ovarian; 39.1% in the experiment with OVCAR-4 ovarian; 30.2% in the experiment on SK-OV-3 ovarian; 24.2% in the experiment with IGROV1 ovarian; 43.2% with OVCAR-3 ovarian. For the same molecule, the growth with HS 578T breast was 43.7%; in the experiment on NCI/ADR-RES ovarian it was 37.6%.

Consider `COc1ccc(Cn2cc(C(=O)N=Nc3c(O)[nH]c4c(C)cccc34)nn2)cc1`, for which the growth with SK-MEL-2 melanoma is 91.9%; with EKVX NSCLC it was 107%; in the experiment with SN12C renal it was 62.1%; in the experiment with UO-31 renal it was 14.9%; in the experiment on TK-10 renal, 56.1%; with ACHN renal, 38.2%. The growth is 77.1% with CAKI-1 renal; 101% with A498 renal; 82.8% in the experiment with CCRF-CEM leukemia; 83.5% with MOLT-4 leukemia; 76.6% with SR leukemia; 90% in the experiment with RPMI-8226 leukemia. Also, the growth is 67.6% in the experiment on OVCAR-8 ovarian; 93.6% with OVCAR-5 ovarian; -28.2% (active) in the experiment on OVCAR-4 ovarian; 110% in the experiment on SK-OV-3 ovarian; 84.8% in the experiment on IGROV1 ovarian; 46.7% with OVCAR-3 ovarian. Also, the growth in the experiment with HS 578T breast was 84.1%; in the experiment with NCI/ADR-RES ovarian it was 71.2%.
